Drawing on PubChem BioAssay, this text covers composite z-score, z-score and composite Z-score for 8 compounds.

SMILES strings stand for the structures. The source made the active and inactive calls.

Assay [1] deals with Human papillomavirus type 1a protein E7 (residues 44-93). The experiment in a line: HPV1a E7 fragment binders on microarrays, primary screen, biochemical, small-molecule microarray, residues 44-93, 635 nm fluorescence (AID 1108).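 Also: E7 fragment applied at 1 µg/mL in TBST for 1 h at 4 C; score combines spot fluorescence with its signal to noise ratio.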 Particulars: small-molecule microarray binding, fluorescence 635 nm; higher = more signal.
Assay [2] can be described thus: modulators of HCV replicon luciferase signal, primary screen, HCV replication inhibitor project, Huh7 cells, luciferase reporter (AID 1109).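 Also: huh7 hepatoma cells harbouring a luciferase neomycin HCV replicon reporter; luciferase luminescence as measure of HCV replicon replication; test concentration not given here.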 Particulars: 48 h, higher = more signal. Background: In antiviral work, replicon cells carry a viral genome segment that copies itself.
Assay [3] addresses Left-right determination factor 2 (Homo sapiens) (UniProt O00292). The experiment in a line: LEFTY2 binders on small-molecule microarrays, primary screen, biochemical, small-molecule microarray, 635 nm fluorescence scan (AID 1110). The note with it: LEFTY2 binding, higher = more signal.
Assay [4] has as its target Calmodulin-1 (Homo sapiens) (UniProt P0DP23). The assay can be described thus: CALM1 binders on microarrays, EGTA buffer, profiling panel, biochemical, small-molecule microarray, Cy5-labelled CALM1 (AID 1111).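 Also: labelled calmodulin applied in Tris saline Tween buffer holding calcium plus EGTA and DTT.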 Particulars: Cy5-CALM1 binding fluorescence, higher = more signal.
For assay [5] the target is unchanged. The assay can be described thus: calcium-bound CALM1 binders on microarrays, profiling panel, artefact control for SMM control-protein annotation, biochemical, small-molecule microarray, Cy5-labelled CALM1, plus calcium (AID 1112).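 Also: score merges spot fluorescence with signal to noise from triplicate slides.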 Particulars: Cy5-CALM1 binding fluorescence, higher = more signal.
The nature of assay [6]: small-molecule microarray binders of probe aWnt5a, primary screen, biochemical, biotinylated probe, 635/667 nm fluorescence (AID 1113).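 Also: score merges 667 nm fluorescence intensity with signal-to-noise per printed feature.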 Particulars: higher = more signal; small-molecule microarray, probe aWnt5a, fluorescence unless noted.
Assay [7] is described as follows: small-molecule microarray binders of probe aShh, primary screen, biochemical, biotinylated probe, 635/667 nm fluorescence (AID 1114).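 Also: probe is biotin-labelled aShh protein from a stem cell growth factor screen; measures binding of labelled protein to compounds printed on the slide; score merges feature fluorescence at 667 nm with signal-to-noise.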 Particulars: higher = more signal; small-molecule microarray, probe aShh, fluorescence unless noted.
Assay [8] can be described thus: small-molecule microarray binders of probe aNog, primary screen, biochemical, biotinylated probe, 635/667 nm fluorescence (AID 1115).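 Also: probe is biotinylated aNog protein used at 0.15 µg/mL for 1 h at 4 C; z-score combines 667 nm fluorescence of each spot with its signal to noise.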 The note with it: higher = more signal; small-molecule microarray, probe aNog, fluorescence unless noted.
For assay [9], the target named is Torsin-1A-interacting protein 1 (Homo sapiens) (UniProt Q5JTV8). The assay can be described thus: LAP1 binders from COS7 cell lysate, primary screen, small-molecule microarray, 635/667 nm fluorescence (AID 1116). The note with it: COS7-hLAP1 lysate binding, 635 nm fluorescence, higher = more signal.
For assay [10], the target named is Alpha-bungarotoxin (Bungarus multicinctus) (UniProt P60615). The assay can be described thus: alpha-bungarotoxin binders on microarray, profiling panel, artefact control for SMM control protein annotation, biochemical, small-molecule microarray, Alexa647 label, 635/667 nm fluorescence (AID 1117). The note with it: alpha-BTX-A647 binding fluorescence, higher = more signal.

The target in the next assay is Albumin (Bos taurus) (UniProt P02769). The assay can be described thus: bovine serum albumin binders on microarray, profiling panel, artefact control for SMM control protein annotation, biochemical, small-molecule microarray, Alexa647 label, 635/667 nm fluorescence (AID 1118).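 Also: score merges 667 nm emission intensity and signal-to-noise per printed compound spot.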 Particulars: BSA-A647 binding, fluorescence 635 nm, higher = more signal.
Assay [11] in a line: small-molecule microarray binders of probe aXIP, primary screen, biochemical, NeuroSMM set, 635/667 nm fluorescence (AID 1119).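 Also: probe is the protein aXip251-270 applied at 1 µg/mL to compound-printed slides; binding of probe to printed compounds measured as 667 nm fluorescence plus signal to noise.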 Particulars: higher = more signal, called active from +8 up or from −8 down unless noted.
Assay [12] in a line: small-molecule binders of probe aNOTCH3, primary screen, biochemical, small-molecule microarray, 635/667 nm fluorescence (AID 1120).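 Also: probe is a biotin-tagged antibody raised against NOTCH3 rather than NOTCH3 protein; score merges spot fluorescence near 667 nm with spot signal to noise.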 The note with it: higher = more signal; small-molecule microarray, probe aNOTCH3, fluorescence unless noted.
A short description of assay [13]: small-molecule binders of probe aNOTCH2, primary screen, biochemical, small-molecule microarray, 635/667 nm fluorescence (AID 1121).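 Also: score merges feature fluorescence read at 667 nm with its signal to noise.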 Particulars: higher = more signal; small-molecule microarray, probe aNOTCH2, fluorescence unless noted.
Assay [14] concerns the target Carbonic anhydrase 2 (Homo sapiens) (UniProt P00918). The assay can be described thus: CAII small-molecule binders, profiling panel, biochemical, small-molecule microarray, Alexa647-labelled CAII (AID 1122). Particulars: CAII-A647 binding fluorescence, higher = more signal.
Assay [15] is described as follows: COS7 lysate on small-molecule microarray, probe aHis, 635 nm (AID 1123).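 Also: z-score combines 667nm fluorescence intensity with signal-to-noise per printed compound spot.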 The note with it: higher = more signal; small-molecule microarray, COS7 cell lysate, probe aHis, fluorescence unless noted.
The nature of assay [16]: compound binding in COS7 lysate, probe aLAP1, primary screen, cell lysate, small-molecule microarray (AID 1124).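 Also: lysate comes from COS7 cells expressing LAP1 and is applied at 0.3 µg/mL; score merges spot fluorescence near 667 nm with signal-to-noise over triplicate slides.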 The note with it: higher = more signal; small-molecule microarray, COS7 cell lysate, probe aLAP1, fluorescence unless noted.
In the next assay the test system is Sam68 (KHDRBS1). The experiment in a line: Sam68 small-molecule binders, primary screen, biochemical, small-molecule microarray, 635 nm fluorescence (AID 1125).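 Also: score merges 667 nm channel intensity with signal to noise over triplicate slides.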 Particulars: small-molecule microarray binding, higher = more signal.
The test system of assay [17] is Chordin-like protein 2 (CHRDL2). The assay can be described thus: CHRDL2 small-molecule binders, primary screen, biochemical, small-molecule microarray, 635 nm fluorescence (AID 1126).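 Also: printed compound slides probed with Chrdl2 protein at 4 µg/mL for 1 h at 4 C; score merges 667 nm emission intensity with signal to noise over three replicate slides.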 The note with it: small-molecule microarray binding, fluorescence 635 nm; higher = more signal.
For assay [18], the target named is Concanavalin-A (Canavalia ensiformis) (UniProt P02866). The experiment in a line: ConA small-molecule binders, primary screen, artefact control for SMM control protein annotation, biochemical, small-molecule microarray, Alexa647 label, 635 nm (AID 1127).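 Also: z combines 667 nm emission intensity with signal-to-noise across three replicate slides.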 The note with it: ConA-A647 binding fluorescence, higher = more signal.
Sequence of Concanavalin-A (Canavalia ensiformis) (P02866 whole entry, looked up): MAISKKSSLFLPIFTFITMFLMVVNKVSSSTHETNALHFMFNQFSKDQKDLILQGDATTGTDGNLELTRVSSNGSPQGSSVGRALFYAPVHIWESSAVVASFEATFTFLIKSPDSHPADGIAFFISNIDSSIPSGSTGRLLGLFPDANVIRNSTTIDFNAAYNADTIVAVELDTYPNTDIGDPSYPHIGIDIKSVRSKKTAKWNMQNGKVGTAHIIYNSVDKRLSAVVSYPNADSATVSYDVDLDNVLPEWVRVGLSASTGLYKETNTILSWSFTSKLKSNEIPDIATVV

Sequence of Albumin (Bos taurus) (P02769 whole entry, looked up): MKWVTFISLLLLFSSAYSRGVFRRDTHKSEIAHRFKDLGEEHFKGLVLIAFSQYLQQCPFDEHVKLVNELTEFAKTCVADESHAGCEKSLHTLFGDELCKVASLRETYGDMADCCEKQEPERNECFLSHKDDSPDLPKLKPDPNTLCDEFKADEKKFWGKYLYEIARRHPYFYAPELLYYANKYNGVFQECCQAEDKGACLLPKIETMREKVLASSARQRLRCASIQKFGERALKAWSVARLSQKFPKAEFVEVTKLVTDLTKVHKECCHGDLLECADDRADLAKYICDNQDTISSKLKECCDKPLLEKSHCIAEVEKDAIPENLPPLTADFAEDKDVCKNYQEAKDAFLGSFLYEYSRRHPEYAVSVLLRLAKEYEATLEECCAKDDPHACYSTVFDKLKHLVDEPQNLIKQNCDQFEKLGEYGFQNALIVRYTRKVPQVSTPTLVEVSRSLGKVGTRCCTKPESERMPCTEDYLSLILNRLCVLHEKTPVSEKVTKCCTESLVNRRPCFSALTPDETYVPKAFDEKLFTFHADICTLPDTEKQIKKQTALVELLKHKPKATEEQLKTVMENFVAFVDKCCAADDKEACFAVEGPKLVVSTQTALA
Sequence of Left-right determination factor 2 (Homo sapiens) (O00292 whole entry, looked up): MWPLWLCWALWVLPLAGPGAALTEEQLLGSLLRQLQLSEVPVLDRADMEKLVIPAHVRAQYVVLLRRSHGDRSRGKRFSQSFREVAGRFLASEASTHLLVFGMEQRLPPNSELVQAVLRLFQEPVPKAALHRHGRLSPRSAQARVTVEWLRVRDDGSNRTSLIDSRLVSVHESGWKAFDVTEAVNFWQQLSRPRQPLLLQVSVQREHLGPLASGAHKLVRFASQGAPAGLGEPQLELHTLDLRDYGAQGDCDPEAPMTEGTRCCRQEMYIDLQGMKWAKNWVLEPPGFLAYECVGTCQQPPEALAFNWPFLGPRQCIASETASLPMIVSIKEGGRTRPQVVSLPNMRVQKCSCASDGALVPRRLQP
Sequence of Torsin-1A-interacting protein 1 (Homo sapiens) (Q5JTV8 whole entry, looked up): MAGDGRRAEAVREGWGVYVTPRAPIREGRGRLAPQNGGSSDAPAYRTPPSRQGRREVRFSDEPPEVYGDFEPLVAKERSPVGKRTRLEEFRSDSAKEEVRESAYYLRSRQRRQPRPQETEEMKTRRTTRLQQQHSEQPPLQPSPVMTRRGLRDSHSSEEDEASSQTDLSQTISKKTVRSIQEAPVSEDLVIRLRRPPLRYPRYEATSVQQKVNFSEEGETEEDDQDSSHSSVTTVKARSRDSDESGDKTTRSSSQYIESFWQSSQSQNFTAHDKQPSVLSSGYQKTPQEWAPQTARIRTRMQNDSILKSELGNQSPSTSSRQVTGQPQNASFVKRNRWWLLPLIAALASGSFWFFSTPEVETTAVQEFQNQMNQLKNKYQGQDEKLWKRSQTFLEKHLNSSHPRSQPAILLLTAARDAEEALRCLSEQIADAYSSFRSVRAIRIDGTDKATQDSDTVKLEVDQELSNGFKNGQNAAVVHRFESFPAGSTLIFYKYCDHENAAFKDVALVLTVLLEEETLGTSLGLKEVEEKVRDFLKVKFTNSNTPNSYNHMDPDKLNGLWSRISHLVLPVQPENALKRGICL
Sequence of Alpha-bungarotoxin (Bungarus multicinctus) (P60615 whole entry, looked up): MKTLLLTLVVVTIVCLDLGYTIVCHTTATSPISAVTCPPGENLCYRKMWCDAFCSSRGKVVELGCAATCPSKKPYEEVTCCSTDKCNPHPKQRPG

`CCOC(=O)[C@H]1CC=C2C(=O)Oc3ccc(Br)cc3[C@@H]21`: the composite z-score in [1] was 0.891; in assay [3], -1.91; in assay [4], 1.27; in assay [5], 0.0172; in [6], -0.0118; in assay [7], 0.151. Also, the composite z-score is 0.884 in [8]; 0.501 in assay [9]; 1.65 in [10]; -0.104 in the assay with Albumin (Bos taurus); -0.245 in assay [12]; -0.0896 in [13]. The composite z-score in assay [14] was 0.663; in assay [15] it was 1.95; in [16], 0.328; with Sam68 (KHDRBS1), 0.893; in assay [17] it was -1.24; in assay [18], 1.13. In addition, in assay [2], the z-score was -3.69. Besides, the composite Z-score in assay [11] is 0.35 (inactive).
As for `CN1CCC(c2ccc(CO)cc2)=CC1c1cccs1` (stereo not given), the composite z-score in [1] is -0.895; in assay [3], -0.0469; in assay [4] it was -0.0348; in assay [5] it was -0.556; in [6] it was -0.0685; in assay [7], -0.0769. Further, the composite z-score in [8] was -0.216; in assay [9], 0.238; in assay [10], 0.945; in the assay with Albumin (Bos taurus), -0.105; in [12] it was 0.956; in [13], -0.14. Moreover, the composite z-score in [14] was 0.737; in assay [15] it was -0.563; in [16], 0.179; with Sam68 (KHDRBS1) it was -1.28; in [17] it was 1.35; in [18] it was 0.199. In addition, the z-score in assay [2] amounted to 1.05. The composite Z-score in assay [11] is 0.204 (inactive).
As for `COC(=O)[C@H]1[C@H](c2ccccc2)C(=O)[C@]2(O)c3ccccc3O[C@@]12c1ccccc1`, the composite z-score in assay [1] is 0.304; in assay [3], 0.832; in assay [4], 0.384; in assay [5], -0.0524; in assay [6] it was -0.131; in [7] it was 0.0048. Besides, the composite z-score in assay [8] was -0.293; in assay [9] it was 0.106; in [10], 0.0914; with Albumin (Bos taurus), 0.394; in assay [12], 0.0833; in [13], -0.199. Besides, the composite z-score in assay [14] is -0.132; in [15], 0.0246; in assay [16], -0.0474; in the assay on Sam68 (KHDRBS1), 0.198; in [17], 0.263; in assay [18], 0.711. The z-score in assay [2] turned out to be 0.0741. Further, the composite Z-score in assay [11] is 0.311 (inactive).
With `CCCC=C(CCC)[C@@H](NP(=O)(c1ccccc1)c1ccccc1)c1ccccc1`, the composite z-score in assay [1] was 1.28; in assay [3], 0.943; in [4] it was 1.94; in assay [5], 0.42; in [6], 0.208; in assay [7], -0.106. The composite z-score in assay [8] is -0.519; in [9], 0.275; in [10] it was 0.44; in the assay with Albumin (Bos taurus) it was 0.377; in assay [12], 0.0873; in assay [13], -0.053. The composite z-score is -0.0222 in [14]; 0.122 in assay [15]; -0.264 in [16]; 0.986 in the assay on Sam68 (KHDRBS1); -0.141 in [17]; 1.07 in [18]. Also, in assay [2], the z-score is -1.39. Also, the composite Z-score in assay [11] was 0.655 (inactive).
As for `C=C(CC1(CNP(=O)(c2ccccc2)c2ccccc2)CC1)c1ccccc1`, the composite z-score in assay [1] is -0.872; in [3], 0.165; in [4] it was 1.22; in [5] it was 0.442; in assay [6] it was 0.0597; in assay [7], -0.273. In addition, the composite z-score in [8] was 1.01; in [9], 0.836; in assay [10], -0.108; in the assay with Albumin (Bos taurus) it was 0.44; in assay [12], 0.179; in assay [13], 0.0312. Besides, the composite z-score was 0.809 in [14]; 1.2 in assay [15]; 0.399 in [16]; -0.975 with Sam68 (KHDRBS1); -0.754 in assay [17]; -0.139 in assay [18]. For the same compound, the z-score in assay [2] is -1. In assay [11], the composite Z-score was -0.0318 (inactive).
On to `OCc1ccc(C2=CC(c3cccs3)N(Cc3cccc(OC(F)(F)F)c3)CC2)cc1` (stereo not given), for which the composite z-score in assay [1] is -0.307; in assay [3], 0.198; in assay [4], -0.573; in [5], -0.411; in [6], -0.091; in [7], -0.138. The composite z-score is -0.244 in [8]; 0.221 in [9]; 0.934 in [10]; 0.343 with Albumin (Bos taurus); -0.0596 in assay [12]; -0.115 in assay [13]. Further, the composite z-score was 0.197 in assay [14]; 0.609 in assay [15]; -0.368 in assay [16]; 0.277 with Sam68 (KHDRBS1); 0.396 in assay [17]; -0.426 in assay [18]. The z-score in assay [2] is -1.07. In addition, the composite Z-score in [11] was -0.375 (inactive).
Regarding `C[C@H]1O[C@H]2C3=C(C(=O)[C@@H]4O[C@@H]4[C@@H]3O)[C@@H]1[C@@H]1[C@@H](C)OC=C3[C@@H](O)[C@H]4O[C@H]4C(=O)[C@]312`, the composite z-score in assay [1] is -1.18; in [3], -0.107; in assay [4] it was -0.806; in assay [5], -0.447; in assay [6] it was -0.125; in assay [7], -0.0553. Moreover, the composite z-score was -0.252 in assay [8]; -0.404 in assay [9]; 0.411 in assay [10]; 0.664 with Albumin (Bos taurus); -0.0947 in [12]; -0.125 in [13]. Also, the composite z-score in assay [14] is 0.26; in [15], -0.393; in assay [16] it was -0.494; with Sam68 (KHDRBS1), -1.77; in [17] it was -0.0769; in assay [18], -1.83. For the same compound, in [2], the z-score is -2.57. In addition, the composite Z-score in [11] is 0.19 (inactive).
Regarding `COc1cc2c(cc1O)C=[N+](C)CC2`, the composite z-score is -2.1 in assay [1]; -0.0898 in assay [3]; -0.683 in assay [4]; -0.399 in assay [5]; -0.15 in assay [6]; -0.138 in [7]. For the same compound, the composite z-score in assay [8] is -0.436; in assay [9] it was -0.347; in [10], -0.596; with Albumin (Bos taurus), 0.502; in [12] it was -0.0377; in assay [13], -0.133. The composite z-score was 0.329 in assay [14]; -0.4 in assay [15]; -0.93 in assay [16]; -1.67 in the assay with Sam68 (KHDRBS1); 0.185 in assay [17]; -1.48 in assay [18]. The z-score in [2] was -0.0523. Further, in assay [11], the composite Z-score is -0.296 (inactive).
